Test results taken from PubChem BioAssay (NCI).
The panel holds about 83,000 compounds, 20% with a hit somewhere; the sample as a whole holds those more often.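 96-well plates, one dose, 48 hours. Percent growth reported; active if below 10.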 Unmarked numbers belong to inactive results. The source made the active and inactive calls.

test system: HCT-116 colon; assay: NCI-60 one-dose screen, 48 h (100 = growth as untreated, 0 = no growth, -100 = all killed); settings: 10 µM

Compound	growth
COc1cc2cc(C(=O)N3C[C@@H](CCl)c4c3cc(OC(=O)N3CCN(C)[C@@H]5CSSC[C@H]53)c3ccccc43)[nH]c2c(OC)c1OC	-23.6% (active)
CC1=C(CCC=O)C2=C(C)C3(CC3)[C@@](C)(O)C(=O)C2=C1	-63.9% (active)
COC(=O)C[C@](O)(CCC(C)C)C(=O)O[C@@H]1C(OC)=C[C@]23CCCN2CCc2cc4c(cc2[C@H]13)OCO4	-27.5% (active)
O=C(/C=C/c1ccc(Cl)cc1)c1nc2ccccc2n1Cc1ccc(F)cc1	3.49% (active)
CC[C@]12C=CCN3CC[C@@]4(c5ccc(OC)cc5N(C)[C@H]4[C@@](O)(C(=O)OC)[C@@H]1OC(=O)CCC[P+](C1CCCCC1)(C1CCCCC1)C1CCCCC1)[C@@H]32	0.156% (active)
CC1=C2C(=C[C@@](C)(COP(=O)(Oc3ccccc3)Oc3ccccc3)[C@@H]2O)C(=O)[C@@](C)(O)C12CC2	0.872% (active)
CC(=O)Oc1ccccc1C(=O)NC([Se])=NC1CCCCC1	21%
CCOP(=O)(CC(F)(F)C(F)(F)F)OCC	-70.7% (active)
CC(C)C[C@H](NC(=O)CNC(=O)C[C@H]1O[C@@H]2OC3(C)CC[C@H]4[C@H](C)CC[C@@H]([C@H]1C)[C@@]24OO3)B(O)O	-72.3% (active)
C[C@H]1[C@@H](Oc2ccc(-c3cn(-c4ccnc5cc(Cl)ccc45)nn3)cc2)O[C@@H]2OC3(C)CC[C@H]4[C@H](C)CC[C@@H]1[C@@]24OO3	15.8%
C[C@H]1[C@H](OC(=O)CCC(=O)N(CCCc2cn(-c3ccc([N+](=O)[O-])cc3)nn2)CCNc2ccnc3cc(Cl)ccc23)O[C@@H]2OC3(C)CC[C@H]4[C@H](C)CC[C@@H]1[C@@]24OO3	31.1%
